# In the library only some 27% were active in any assay of this set; here they are far more common.
# Cav32 inh – Cav3.2 calcium influx blockers – cell-based, Fluo-4 calcium fluorescence, FDSS, MLSMR library, primary screen; Voltage-dependent T-type calcium channel subunit alpha-1H (Homo sapiens), O95180; Cav3.2-expressing cells; hits give low values; B-score at 10 µM; actives 4% (n = 100,000); AID 449739, 2010;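 active = single-dose well whose peak fluorescence ratio is a statistical outlier from its plate by either plate-standardised score or position-corrected B-score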
# CYP2C19 inh – blockers of cytochrome P450 2C19 activity – biochemical, luminescence, ADME assay, primary screen; CYP2C19 Supersomes, luciferin-H EGE luminescence, 30 min; inhibition, % at 5 µM; actives 21% (n = 96,000);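 active = CYP2C19 inhibition above a set limit at 5 µM in the primary screen, cut at about 50% in these data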
# CYP2C9 inhib – blockers of cytochrome P450 2C9 activity – biochemical, luminescence, ADME assay, primary screen. inhibition, % at 5 µM. actives 20% (n = 96,000). CYP2C9 Supersomes, luciferin-H conversion. AID 777, 2007;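 active = blocking of liver enzyme CYP2C9 beyond about 50% at 5 µM, limit read from the data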
# CYP2C19 activ – human CYP2C19 activators, primary screen, biochemical, luminescence | recombinant CYP2C19, luciferin-H EGE luminescence; hits give high values; 0 = fully inhibited enzyme, 1 = untreated enzyme | activation factor at 5 µM | 96,000 tested, under 10 active | AID 1025, 2008;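 active = activation factor of at least 2 at 5 µM in the primary screen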
# CYP2C9 act – human CYP2C9 activators, primary screen, biochemical, luminescence; Cytochrome P450 2C9 (Homo sapiens), P11712; actives 1.4% (n = 96,000); recombinant CYP2C9, luciferin-H conversion; hits give high values; factor 1 = untreated enzyme, 0 = blocked; AID 1024, 2008; activation factor at 5 µM;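 active = activation factor of 2 or more for CYP2C9 at a 5 µM dose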
# A number is an active result; . = inactive; / = no result given.
SMILES,Cav32 inh,CYP2C19 inh,CYP2C9 inhib,CYP2C19 activ,CYP2C9 act
CCn1c2ccccc2c2nnc(SCC(=O)Nc3c(C)n(C)n(-c4ccccc4)c3=O)nc21,.,.,.,.,.
CCCCN(CCCC)C(=O)c1ccccc1NC(=O)CN1C(=O)c2ccccc2C1=O,.,92,93,.,.
O/N=C/c1ccccc1OCc1ccc(Cl)cc1,.,52,69,.,.
CC(C)NC(=O)c1ccc(CS(=O)(=O)c2ccc(Br)cc2)o1,.,.,.,.,.
COc1ccccc1N(CC(=O)NCC1CCCO1)C(=O)CNS(=O)(=O)c1ccc(C)cc1 (centres undefined),.,.,.,.,.
CCOC(=O)N1CCN(S(=O)(=O)c2cc(Cl)ccc2Cl)CC1,.,/,/,/,/
N#CCCNc1ccc(OCCC#N)cc1,.,.,.,.,.
NS(=O)(=O)c1ccc(NCc2ccccc2OCc2ccccc2F)cc1,.,.,75,.,.
CCC(c1nnnn1C1CCCC1)N1CCN(c2ccccc2F)CC1 (centres undefined),/,.,55.7,.,.
COc1ccccc1/C=C/CN1CCN(c2ccccc2)CC1,.,82.2,.,.,.
OCOCCCn1c(C2CCCN2c2nc(-c3ccc(F)cc3)cs2)nc2cc(Cl)c(N3CCCCC3)cc21 (centres undefined),.,/,/,/,/
O=C(NCCCN1CCCC1=O)c1cc(NS(=O)(=O)c2ccc(F)cc2)cc(NS(=O)(=O)c2ccc(F)cc2)c1,.,.,.,.,.
Cc1ccc(-n2cc(-c3ccccc3)[nH]c2=O)cc1F,/,.,.,.,.
CCN(CC)S(=O)(=O)c1cccc(C(=O)N[C@H](C(=O)OCC(N)=O)C(C)C)c1,.,.,.,.,.
Cc1csc(C(=O)O)c1-n1cccc1,.,.,.,.,.
COc1ccccc1NC(=O)c1ccc(Br)o1,.,.,.,.,2.4
c1ccc(OCc2nc3ccccc3[nH]2)cc1,.,74,.,.,.
COc1ccc(NC(=O)CC#N)cc1OC,.,.,.,.,.
COC(=O)c1c(NC(=O)CSc2nnnn2-c2ccccc2)sc2c1CCC(C)C2 (centres undefined),.,.,71,.,.
CCC(C)(C)n1nnnc1CN1CCN(C(c2ccccc2)c2ccccc2)CC1,-3.42,/,/,/,/
COc1ccc(Br)cc1C1CC(=O)N2CN(Cc3ccccc3)CSC2=C1C#N (centres undefined),.,70,94,.,.
Cn1cccc1Cc1nnc(SCC(=O)N2CCCC2)n1CCc1ccccc1,.,.,.,.,.
O=C(CN1C(=O)c2ccccc2S1(=O)=O)N1CCc2ccccc2C1,/,54.7,.,.,.
S=C(c1ccc2c(c1)OCO2)N1CCCCCC1,.,99.2,54.6,.,.
c1ccc(Cc2nn3c(COc4ccccc4)nnc3s2)cc1,.,66,.,.,.
SMILES,Cav32 inh,CYP2C19 inh,CYP2C9 inhib,CYP2C19 activ,CYP2C9 act
CC(C)CC(CO)N1CCN(C(=O)c2cccc(C(F)(F)F)c2)CCC1=O (centres undefined),.,/,/,/,/
CCOc1ccc(NC(=O)CN2C(=O)COc3ccc(Cl)cc32)cc1,.,.,.,.,.
Cc1ccc(S(=O)(=O)NC2=NCN(CCOC(=O)c3ccc([N+](=O)[O-])cc3)CN2)cc1,.,.,.,.,.
c1ccc(NCc2nnc3n2CCCCC3)cc1,.,.,.,.,.
COC(=O)C1=NN(N=O)C2(CC(=O)N(c3cc(C)cc(C)c3)C2=O)C1 (centres undefined),/,.,.,.,.
NS(=O)(=O)c1ccc(CNC(=O)/C=C/c2c(Cl)cccc2Cl)cc1,/,.,.,.,.
O=C(CCCSc1nnnn1-c1cccc2ccccc12)c1ccc(F)cc1,-4.57,.,.,.,2.4
CCOC(=O)C1CCN(C(=O)c2ccc(Br)o2)CC1,.,81.8,69.5,.,.
CC(Oc1ccccc1)C(=O)Nc1ccc(C(N)=O)cc1 (centres undefined),.,.,.,.,.

# Source: PubChem
